# Source: PubChem BioAssay (NCI)
# About 83,000 compounds went through this panel and 20% of them were active in at least one assay; those are over-represented in the sample as a whole.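 Each cell line was grown in a 96-well plate and treated with one concentration of compound for 48 hours. Values below 10 were considered active.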 Unmarked numbers belong to inactive results. Activity calls are given as the source filed them.
# Tests used:
# Test in all cases: NCI-60 one-dose screen, 48 h (100 = growth as untreated, 0 = no growth, -100 = all killed)
# Settings in all cases: 10 µM unless noted
# RPMI-8226 leukemia = tested on: RPMI-8226 leukemia
# OVCAR-8 ovarian = tested on: OVCAR-8 ovarian
# OVCAR-5 ovarian = tested on: OVCAR-5 ovarian
# OVCAR-4 ovarian = tested on: OVCAR-4 ovarian
# SK-OV-3 ovarian = tested on: SK-OV-3 ovarian
# IGROV1 ovarian = tested on: IGROV1 ovarian
# OVCAR-3 ovarian = tested on: OVCAR-3 ovarian
# HS 578T breast = tested on: HS 578T breast
# NCI/ADR-RES ovarian = tested on: NCI/ADR-RES ovarian
# BT-549 breast = tested on: BT-549 breast
# MDA-MB-435 melanoma = tested on: MDA-MB-435 melanoma
# SW-620 colon = tested on: SW-620 colon
# MCF7 breast = tested on: MCF7 breast
# HCT-116 colon = tested on: HCT-116 colon
# HCC-2998 colon = tested on: HCC-2998 colon
# KM12 colon = tested on: KM12 colon
# T-47D breast = tested on: T-47D breast
SMILES,growth (RPMI-8226 leukemia),growth (OVCAR-8 ovarian),growth (OVCAR-5 ovarian),growth (OVCAR-4 ovarian),growth (SK-OV-3 ovarian),growth (IGROV1 ovarian),growth (OVCAR-3 ovarian),growth (HS 578T breast),growth (NCI/ADR-RES ovarian),growth (BT-549 breast),growth (MDA-MB-435 melanoma),growth (SW-620 colon),growth (MCF7 breast),growth (HCT-116 colon),growth (HCC-2998 colon),growth (KM12 colon),growth (T-47D breast)
CC(C)(C)OC(=O)N1C/C(=C\c2ccccc2)C(=O)/C(=C/c2ccccc2)C1,31%,96.5%,86.5%,97.9%,95.2%,95.5%,103%,102%,98.9%,91.5%,102%,93.7%,78.1%,80.7%,103%,108%,
COC(=O)c1c[n+]([O-])ccc1OC,111%,110%,117%,123%,106%,107%,113%,109%,105%,111%,102%,109%,101%,113%,104%,111%,114%
Cc1ccc(C(=O)Nc2ccc(CN3CCN(C)CC3)c(C(F)(F)F)c2)cc1C#Cc1cncc2ncccc12,-53.5% (active),-76.8% (active),-93.9% (active),-87.5% (active),-12.6% (active),-82.7% (active),24.8%,-32.4% (active),4.19% (active),-82.3% (active),-93.3% (active),-66.6% (active),-65.4% (active),-84.7% (active),34.8%,-81.6% (active),
COc1ccc2cnc(N)c(C#Cc3cc(C(=O)Nc4ccc(CN5CCN(C)CC5)c(C(F)(F)F)c4)cnc3C)c2c1,48.1%,75.4%,-39.3% (active),58.2%,69.4%,28.8%,93%,-16.3% (active),78.1%,,26.2%,13.8%,39%,20.5%,86.1%,11%,
CN1NC(c2ccccc2)NN(C)C1=O,105%,103%,109%,101%,104%,109%,112%,113%,101%,109%,102%,91.1%,96.3%,101%,103%,118%,95.7%
O=C(Nc1cccc(Cn2c(=O)[nH]c3ccc(Oc4ncccn4)cc3c2=O)c1)c1cccc(F)c1,52.3%,78.7%,96.1%,73.9%,83%,78.2%,84.1%,92.8%,104%,71.4%,51%,95.3%,57.9%,,92.5%,66.6%,
COc1cc2c(c(OC)c1OC)C(=O)CC(c1cccc(C(=O)Nc3cccc(Br)c3)c1)O2 (stereo not drawn),46.8%,55%,95.7%,82.7%,82%,83%,87.7%,91.5%,84.7%,63%,69.3%,95.4%,68.3%,,112%,71.2%,
N#Cc1c(N)nc(Nc2nc3ccccc3[nH]2)nc1-c1ccc(Cl)cc1,94.4%,102%,107%,116%,88.4%,98.7%,127%,145%,107%,,106%,117%,86.9%,109%,,109%,93.8%
O=C(Nc1cccc(Cn2c(=O)[nH]c3ccc(Oc4ncccn4)cc3c2=O)c1)c1ccc(Cl)cc1,25.5%,31.8%,99%,31.5%,66%,66.9%,65.1%,49.2%,71.2%,41.6%,43%,71.5%,28%,39.2%,81.7%,15.3%,
CCn1cc(C(=O)O)c(=O)c2cc(F)c(N3CCN(S(=O)(=O)c4ccc(Cl)cc4)CC3)cc21,13.4%,12.6%,51.9%,37.7%,40.8%,9.37% (active),28.2%,18.9%,68.7%,12.6%,25.1%,24%,14.3%,4.8% (active),24.5%,4.3% (active),41.1%
COc1ccc(-c2nc(Nc3nc4ccccc4[nH]3)nc(N)c2C#N)cc1,94%,103%,104%,102%,102%,59.1%,111%,129%,103%,86.4%,117%,108%,90.2%,93.8%,,108%,97.1%
O=C(/C=C/c1cccc(O)c1)c1cccc(-n2cc(-c3ccc(Cl)cc3)[nH]c2=O)c1,-53.2% (active),-2.92% (active),-47.3% (active),10.4%,37.7%,-42.9% (active),-79.7% (active),-48.4% (active),3.39% (active),-42.5% (active),-9.55% (active),-75.4% (active),-8.69% (active),,-64.4% (active),-73.3% (active),-0.126% (active)
C/C=C(/C)C(=O)OC1C=C(CO)C(=O)C(OC(=O)/C(C)=C\C)C1C(C)C (stereo not drawn),-39.4% (active),-22.7% (active),-76.6% (active),-48.8% (active),16.4%,-77% (active),-89.1% (active),28.8%,-6.28% (active),-32.7% (active),-78.7% (active),-59% (active),-16.6% (active),-76.1% (active),-85.9% (active),-41.3% (active),
Cc1ncc(C(=O)Nc2ccc(CN3CCN(C)CC3)c(C(F)(F)F)c2)cc1C#Cc1cnc(NC2CC2)c2ncccc12,-41.1% (active),-91.7% (active),-91.1% (active),-60.5% (active),43.3%,-80.4% (active),-90.4% (active),43%,-41.9% (active),-91.7% (active),-86.4% (active),-74.3% (active),-76.8% (active),,-54.4% (active),-82.6% (active),
CN1CCN(Cc2ccc(NC(=O)c3ccc(C#Cc4c(N)ncc5ccc(F)cc45)cc3)cc2C(F)(F)F)CC1,-43.3% (active),-28.4% (active),-52.8% (active),-19.9% (active),64%,-50.6% (active),-25.9% (active),29.9%,-12.3% (active),27.7%,-92% (active),-52.5% (active),-77.3% (active),-95.4% (active),-82.9% (active),-75.5% (active),
CCOc1ccc(/C=N/NC(=O)c2cccc3ccccc23)cc1OCC,83.8%,105%,104%,91.9%,99.2%,108%,96.4%,98.6%,97.9%,,111%,105%,92.9%,,105%,103%,86.1%
COc1ccc2c(N)ncc(C#Cc3cc(C(=O)Nc4ccc(CN5CCN(C)CC5)c(C(F)(F)F)c4)cnc3C)c2c1,-45.1% (active),-34.7% (active),-21.6% (active),0.668% (active),24.5%,-71.6% (active),11.7%,30%,16%,46%,-56.7% (active),-57.7% (active),-49.2% (active),-75.8% (active),19.3%,-49.1% (active),
COc1cc(NC(=O)CSc2nc3ccc(Cl)cc3c(=O)n2-c2ccc(F)cc2)cc(OC)c1OC,39.2%,88.8%,88.7%,77.2%,87.6%,86.6%,80.6%,75%,81%,95.9%,90.8%,95.4%,87.5%,79.4%,105%,85.2%,72.6%
O=C(O)/C(Br)=C/c1c[nH]c2ccc(Br)cc12,114%,106%,90.6%,59.7%,171%,98.2%,105%,105%,102%,121%,117%,110%,137%,98.2%,94.2%,103%,184%
